Laboratory results reported in PubChem BioAssay AID1159580 (chemical genetic matrix, 2015).
The whole screen tested about 5,500 compounds, of which about 2,000 (36%) were called active. Roughly 18% stayed inconclusive and do not appear here. Cut-off read from the data, not from the text of the source: active = normalized growth mostly below about 0.91 (no sharp cut-off); inconclusive = no clear call, values can overlap the other calls; inactive = mostly above about 0.92. The list shows a part of the results.

Test: chemical genetic growth profiling, strain panel (AID 1159580);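 note: tested at 20 µM; growth read once vehicle control cultures reached saturation at 30 °C; 1 = growth at the plate median or of vehicle wells; lower values mean less growth of the strain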
Conditions: S. cerevisiae deletion strains, growth OD

Measured: normalized growth

CC1(C)CC(O)C2(C)CCC3(C)C(=CCC4C5(C)CCC(O)C(C)(CO)C5CCC43C)C2C1 (configuration not stated)
inactive: locus YAL021C, strain ccr4, stronger effect = lower value 1.02 | locus YAL026C, strain drs2, stronger effect = lower value 1.03 | locus YAL030W, strain snc1, stronger effect = lower value 1.02 | locus YBL061C, strain skt5, stronger effect = lower value 1.03 | locus YBR009C, strain hhf1, stronger effect = lower value 1.02 | locus YBR023C, strain chs3, stronger effect = lower value 1.03 | locus YBR171W, strain sec66, stronger effect = lower value 1.03 | locus YBR231C, strain swc5, stronger effect = lower value 1.03 | locus YBR279W, strain paf1, stronger effect = lower value 1.02 | locus YCL011C, strain gbp2, stronger effect = lower value 1.03 | locus YCL016C, strain dcc1, stronger effect = lower value 1.03 | locus YCL061C, strain MRC1, stronger effect = lower value 1.02 | locus YCL069W, strain vba3, stronger effect = lower value 1.03 | locus YCR088W, strain abp1, stronger effect = lower value 1.03 | locus YDL005C, strain med2, stronger effect = lower value 1.03 | locus YDL040C, strain nat1, stronger effect = lower value 1.03 | locus YDR001C, strain nth1, stronger effect = lower value 1.02 | locus YDR069C, strain doa4, stronger effect = lower value 1.04 | locus YDR137W, strain rgp1, stronger effect = lower value 0.956 | locus YDR159W, strain sac3, stronger effect = lower value 1.04 | locus YDR195W, strain ref2 1 | locus YDR297W, strain sur2, stronger effect = lower value 1.02 | locus YDR334W, strain swr1, stronger effect = lower value 1.03 | locus YDR335W, strain msn5, stronger effect = lower value 1.03 | locus YDR392W, strain spt3, stronger effect = lower value 1.03 | locus YEL003W, strain gim4, stronger effect = lower value 1.02 | locus YEL037C, strain rad23, stronger effect = lower value 1.02 | locus YEL061C, strain CIN8 (second series), stronger effect = lower value 1.02 | locus YER015W, strain faa2, stronger effect = lower value 1.02 | locus YER016W, strain bim1, stronger effect = lower value 1.03 | locus YER111C, strain swi4, stronger effect = lower value 1.03 | locus YER155C, strain BEM2 (second series), stronger effect = lower value 1.04 | locus YFR010W, strain ubp6, stronger effect = lower value 1.03 | locus YGL167C, strain pmr1, stronger effect = lower value 1.02 | locus YGL173C, strain kem1, stronger effect = lower value 1.03 | locus YGL227W, strain vid30, stronger effect = lower value 1.03 | locus YGL240W, strain doc1, stronger effect = lower value 1.02 | locus YGL253W, strain hxk2, stronger effect = lower value 1.03 | locus YHR013C, strain ard1, stronger effect = lower value 1.04 | locus YHR027C, strain rpn1, stronger effect = lower value 1.02 | locus YHR142W, strain chs7, stronger effect = lower value 1.03 | locus YJL092W, strain hpr5, stronger effect = lower value 1.03 | locus YJL095W, strain BCK1 (second series), stronger effect = lower value 1.04 | locus YJL115W, strain asf1, stronger effect = lower value 1.04 | locus YJL129C, strain trk1, stronger effect = lower value 1.04 | locus YJL154C, strain vps35, stronger effect = lower value 1.02 | locus YJL164C, strain tpk1, stronger effect = lower value 1.03 | locus YJL166W, strain qcr8, stronger effect = lower value 1.02 | locus YJL187C, strain SWE1, stronger effect = lower value 1.02 | locus YKL160W, strain elf1, stronger effect = lower value 1.02 | locus YKR026C, strain gcn3, stronger effect = lower value 1.04 | locus YKR091W, strain srl3, stronger effect = lower value 1.03 | locus YLL001W, strain dnm1, stronger effect = lower value 1.03 | locus YLL026W, stronger effect = lower value 1.03 | locus YLL041C, strain sdh2, stronger effect = lower value 1.03 | locus YLR027C, strain aat2, stronger effect = lower value 1.03 | locus YLR221C, strain rsa3, stronger effect = lower value 1.02 | locus YLR258W, strain gsy2, stronger effect = lower value 1.04 | locus YLR262C, strain YPT6 (second series), stronger effect = lower value 0.994 | locus YLR320W, strain mms22, stronger effect = lower value 1.04 | locus YLR342W, strain FKS1, stronger effect = lower value 1.02 | locus YLR357W, strain rsc2, stronger effect = lower value 1.02 | locus YLR370C, strain arc18, stronger effect = lower value 1.03 | locus YLR384C, strain iki3, stronger effect = lower value 1.03 | locus YML120C, strain ndi1, stronger effect = lower value 1.04 | locus YMR058W, strain fet3, stronger effect = lower value 1.02 | locus YMR125W, strain sto1, stronger effect = lower value 1.04 | locus YMR129W, stronger effect = lower value 1.02 | locus YMR205C, strain PFK2, stronger effect = lower value 1.03 | locus YMR231W, strain pep5, stronger effect = lower value 1.03 | locus YNL071W, strain lat1, stronger effect = lower value 1.02 | locus YNL209W, strain ssb2, stronger effect = lower value 1.03 | locus YNL248C, strain rpa49, stronger effect = lower value 1.02 | locus YNL322C, strain KRE1 (second series), stronger effect = lower value 1.02 | locus YNR049C, strain mso1, stronger effect = lower value 1.04 | locus YOR001W, strain rrp6, stronger effect = lower value 1.04 | locus YOR070C, strain gyp1, stronger effect = lower value 1.03 | locus YOR080W, strain dia2, stronger effect = lower value 1.03 | locus YOR083W, strain WHI5, stronger effect = lower value 1.02 | locus YOR106W, strain vam3, stronger effect = lower value 1.03 | locus YOR265W, strain rbl2, stronger effect = lower value 1.03 | locus YOR270C, strain vph1, stronger effect = lower value 1.03 | locus YOR290C, strain snf2, stronger effect = lower value 1.03 | locus YPL051W, strain arl3, stronger effect = lower value 1.02 | locus YPL078C, strain atp4, stronger effect = lower value 1.03 | locus YPL106C, strain sse1, stronger effect = lower value 1.05 | locus YPL240C, strain hsp82, stronger effect = lower value 1.03
